# Test results published in the supplement of paper PMC6411743.
# ± gives the standard deviation of the averaged measurements. Targets with the largest changes are over-represented here; the source holds about 5,400 in all.
# Molecular target: T1, B1ALK7|Q14155-1|Q14155-5 (UniProt Q14155)
# T1 sequence (whole entry): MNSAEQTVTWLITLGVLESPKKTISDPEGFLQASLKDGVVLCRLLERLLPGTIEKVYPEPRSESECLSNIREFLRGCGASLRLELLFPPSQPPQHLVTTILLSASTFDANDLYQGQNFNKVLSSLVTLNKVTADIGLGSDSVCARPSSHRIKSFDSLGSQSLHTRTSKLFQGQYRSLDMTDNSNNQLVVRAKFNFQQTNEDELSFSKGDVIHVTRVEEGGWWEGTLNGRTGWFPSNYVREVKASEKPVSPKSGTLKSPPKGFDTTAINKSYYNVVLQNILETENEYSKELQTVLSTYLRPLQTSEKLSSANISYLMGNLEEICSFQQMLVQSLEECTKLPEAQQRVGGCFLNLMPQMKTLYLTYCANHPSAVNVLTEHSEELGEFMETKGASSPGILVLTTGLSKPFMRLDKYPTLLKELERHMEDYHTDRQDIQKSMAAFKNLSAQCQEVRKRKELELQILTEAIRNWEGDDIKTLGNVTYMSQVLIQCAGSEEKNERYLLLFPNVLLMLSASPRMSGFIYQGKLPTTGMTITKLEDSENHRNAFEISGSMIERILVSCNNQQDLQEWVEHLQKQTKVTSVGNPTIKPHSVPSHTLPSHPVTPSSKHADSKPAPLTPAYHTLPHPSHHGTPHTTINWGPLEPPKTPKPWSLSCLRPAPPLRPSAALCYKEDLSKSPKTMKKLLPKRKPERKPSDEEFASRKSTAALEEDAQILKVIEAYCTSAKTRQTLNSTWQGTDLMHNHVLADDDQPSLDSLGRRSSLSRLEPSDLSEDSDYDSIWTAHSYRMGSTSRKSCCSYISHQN
# Assay: NP40-soluble protein abundance relative to vehicle (solubility fold change) (ratio); higher = more soluble protein in presence of GTP
# Method: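 Solubility proteome profiling in Jurkat crude lysate. Lysate was treated with Mg-GTP (0.1-10 mM) for 10 min at room temperature and 3 min at 37 °C, then solubilised with 0.8% NP40 and benzonase, followed by ultracentrifugation. Proteins were quantified by TMT10 LC-MS/MS; the value is the NP40-soluble abundance relative to the NP40-processed vehicle, from 3 independent experiments.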
smiles,measurement,setting,value
Nc1nc2c(ncn2[C@@H]2O[C@H](COP(=O)(O)OP(=O)(O)OP(=O)(O)O)[C@@H](O)[C@H]2O)c(=O)[nH]1 [guanosine triphosphate],NP40-soluble protein abundance,concentration: 0.1mM,0.994 ± 0.036
same,NP40-soluble protein abundance,concentration: 0.5mM,0.9903 ± 0.0023
same,NP40-soluble protein abundance,concentration: 1mM,1.004 ± 0.007
same,NP40-soluble protein abundance,concentration: 2mM,1.01 ± 0.028
same,NP40-soluble protein abundance,concentration: 4mM,0.996 ± 0.015
same,NP40-soluble protein abundance,concentration: 6mM,0.9797 ± 0.0044
same,NP40-soluble protein abundance,concentration: 8mM,1 ± 0.033
same,NP40-soluble protein abundance,concentration: 10mM,0.977 ± 0.046
